Read-out in assay [1]: Interferon-gamma inducible Protein 10 (IP10), CXCL10 (gene 3627)
The assay can be described thus: BSK_hDFCGF_IP10: BioMAP Diversity Plus: hDFCGF Assay for Interferon-gamma inducible Protein 10 (IP10) Biomarker Activity (AID 2283053). Conditions: primary human foreskin fibroblasts; actives raise or lower the signal. Put shortly:
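Primary human foreskin fibroblasts exposed to chemicals for 24 h. IP-10 measured by ELISA; changes fitted bidirectionally against DMSO baseline.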

Read-out in assay [2]: Urokinase-type plasminogen activator receptor (uPAR), PLAUR (gene 5329)
The assay can be described thus: BSK_CASM3C_uPAR: BioMAP Diversity Plus: CASM3C Assay for Urokinase-type plasminogen activator receptor (uPAR) Biomarker Activity (AID 2283054).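 Note: cell-surface uPAR protein level quantified by ELISA.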 To be noted: primary human coronary artery smooth muscle cells; actives raise or lower the signal.

Read-out in assay [3]: Vascular cell adhesion molecule 1 (VCAM1), VCAM1 (gene 7412)
Description: BSK_CASM3C_VCAM1: BioMAP Diversity Plus: CASM3C Assay for Vascular cell adhesion molecule 1 (VCAM1) Biomarker Activity (AID 2283055).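 Note: VCAM-1 protein level quantified by ELISA on the cells.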 To be noted: primary human coronary artery smooth muscle cells; actives raise or lower the signal.

Read-out in assay [4]: Collagen III, COL3A1 (gene 1281)
The assay can be described thus: BSK_hDFCGF_CollagenIII: BioMAP Diversity Plus: hDFCGF Assay for Collagen III Biomarker Activity (AID 2283056). Conditions: primary human foreskin fibroblasts; actives raise or lower the signal. Put shortly: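 Human foreskin fibroblast primary cultures sampled 24 h after dosing; Collagen III quantified by ELISA. Signal fitted bidirectionally against DMSO baseline.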

Read-out in assay [5]: Epidermal growth factor receptor (EGFR), EGFR (gene 1956)
The assay can be described thus: BSK_hDFCGF_EGFR: BioMAP Diversity Plus: hDFCGF Assay for Epidermal growth factor receptor (EGFR) Biomarker Activity (AID 2283057). To be noted: primary human foreskin fibroblasts; actives raise or lower the signal. Put shortly: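 Primary human foreskin fibroblasts (hDFCGF system), sampled 24 h after dosing; EGFR quantified by ELISA. Bidirectional fit relative to DMSO baseline; SRB total-protein staining in parallel cultures for cytotoxicity.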

Read-out in assay [6]: Interleukin-8 (IL8), CXCL8 (gene 3576)
The assay can be described thus: BSK_hDFCGF_IL8: BioMAP Diversity Plus: hDFCGF Assay for Interleukin-8 (IL8) Biomarker Activity (AID 2283058). Conditions: primary human foreskin fibroblasts; actives raise or lower the signal. Put shortly: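 Primary human foreskin fibroblasts (hDFCGF system) dosed with chemical; IL-8 measured by ELISA 24 hours later. Bidirectional curve fitting relative to DMSO baseline; cytotoxicity tracked in parallel cultures by SRB total protein staining.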

The nature of assay [7]: BSK_hDFCGF_Proliferation: Cell Proliferation Assessment in the BioMAP Diversity Plus: hDFCGF Assay (AID 2283059).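 Note: curves fitted for both rise and fall of signal versus DMSO baseline.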 To be noted: primary human foreskin fibroblasts. The method, boiled down: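 Total protein read at 560 nm after 0.1% SRB staining of TCA-fixed human skin fibroblasts, […]. Activity is fitted in both directions relative to DMSO as baseline.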

Read-out in assay [8]: Macrophage colony-stimulating factor (MCSF), CSF1 (gene 1435)
The assay can be described thus: BSK_hDFCGF_MCSF: BioMAP Diversity Plus: hDFCGF Assay for Macrophage colony-stimulating factor (MCSF) Biomarker Activity (AID 2283060). Conditions: primary human foreskin fibroblasts; actives raise or lower the signal. Put shortly:
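Human foreskin fibroblast primary cultures; M-CSF measured by ELISA 24 hours after chemical dosing. Bidirectional fitting relative to DMSO, with overt cytotoxicity tracked by parallel SRB total-protein staining (0.1% SRB, 10% TCA fixation, 560 nm).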

A short description of assay [9]: BSK_hDFCGF_SRB: Viability Assessment in the BioMAP Diversity Plus: hDFCGF Assay (AID 2283061).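 Note: cells exposed to compound for 24 h before the read.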 Conditions: primary human foreskin fibroblasts. The method, boiled down:
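Human foreskin fibroblasts in 96-well plates were treated 24 h. Total protein was measured by 0.1% SRB staining after 10% TCA fixation, read at 560 nm. Data were fitted bidirectionally against DMSO.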

Read-out in assay [10]: TIMP metallopeptidase inhibitor 1 (TIMP1), TIMP1 (gene 7076)
Description: BSK_hDFCGF_TIMP1: BioMAP Diversity Plus: hDFCGF Assay for TIMP metallopeptidase inhibitor 1 (TIMP1) Biomarker Activity (AID 2283062). To be noted: primary human foreskin fibroblasts; actives raise or lower the signal. Put shortly:
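Human foreskin fibroblast primary cultures dosed for 24 h; secreted/surface TIMP-1 quantified by ELISA. Bidirectional curve fitting against DMSO baseline; cytotoxicity tracked in parallel cultures by SRB total-protein staining.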

“And” between values parts separate entries of the source, which are not always exact repeats. Equal values may be shown once. A structure can be active in one record and inactive in another. The source made the active and inactive calls. Rule for the calls: active = hit-call score of the fitted dose curve at least 0.9, where 1 is the maximum; inactive = score below 0.9.

By AC50 is commonly meant the concentration at which the activity in the assay is half-maximal.

Take `CC1OC1C1CCC2(C)OC2C1` (configuration not stated): the outcome in assay [1], in assay [2], in assay [3], in assay [5], in assay [6] and in [7] was inactive. Besides, the outcome in assay [8], in [9] and in assay [10] was inactive. For the same molecule, the AC50 in [4] is 11.4 µM (active).

On to `CCCCC(CC)COC(=O)c1ccccc1O` (configuration not stated), for which the concentration at half-maximal activity (AC50) in [1] is 16.4 µM (active); in assay [4], 6.81 µM (active); in [7] it was 7 µM (active); in assay [8], 13.2 µM (active); in [9], 14.4 µM (active); in assay [10] it was 12.8 µM (active). The result in [2], in assay [3], in [5] and in assay [6] was inactive.

Regarding `C=CCOCC(O)CCl` (configuration not stated), the outcome in assay [1], in [2], in assay [3], in assay [4], in assay [5] and in assay [6] was inactive. Further, the outcome in [7], in assay [8], in assay [9] and in assay [10] was inactive.

For the molecule `C=CCOc1c(Br)cc(Br)cc1Br`, the AC50 was 35.5 µM (active) in assay [1]; 33.5 µM (active) in assay [2]; 32.3 µM (active) in assay [3]; 20 µM (active) in [4]; 10.3 µM (active) in assay [7]; 12.5 µM (active) in [8]. For the same molecule, the concentration at half-maximal activity (AC50) in assay [9] was 25.7 µM (active); in [10], 8.19 µM (active). Moreover, the result in [5] and in [6] was inactive.

For `CN1C(=O)N(C)C(O)C1O` (configuration not stated), the result in [1], in [2], in assay [3], in [4], in [5] and in [6] was inactive. In addition, the outcome in assay [7], in assay [8], in assay [9] and in assay [10] was inactive. Also, the AC50 in assay [3] was 0.179 µM (active).

With `N#[N+]c1ccc2c(S(=O)(=O)[O-])cccc2c1O`, the result in [1], in [2], in assay [3], in assay [4], in [5] and in assay [6] was inactive. In addition, the result in assay [7], in [8], in [9] and in [10] was inactive.

`CCOC(=O)c1ccccc1C(=C1C=C(Br)C(=O)C(Br)=C1)c1cc(Br)c(O)c(Br)c1`: the concentration at half-maximal activity (AC50) in assay [1] is 3.65 µM (active) and 3.77 µM (active); in assay [3], 19.4 µM (active) and 23.1 µM (active); in [4], 3.29 µM (active) and 3.26 µM (active); in assay [6], 8.71 µM (active) and 8.48 µM (active); in assay [7] it was 3.46 µM (active) and 3.43 µM (active); in assay [8], 5.09 µM (active) and 3.85 µM (active). In addition, the AC50 in assay [10] is 3.75 µM (active) and 3.67 µM (active). Moreover, the result in assay [2], in [5] and in assay [9] was inactive.

As to `C=C[Si](OC(C)=O)(OC(C)=O)OC(C)=O`, the outcome in [1], in [2], in [3], in assay [4], in assay [5] and in assay [6] was inactive. The result in assay [8], in [9] and in assay [10] was inactive. Moreover, the half-maximal activity concentration (AC50) in assay [4] is 3.16 µM (active); in [7] it was 32.4 µM (active) and 20 µM (active).

Turning to `CCO[Si](CCCN=C=O)(OCC)OCC`, the result in assay [1], in assay [2], in [3], in assay [4], in assay [5] and in [6] was inactive. Also, the outcome in [7], in assay [8], in [9] and in [10] was inactive.

For the molecule `S=C(NC1CCCCC1)NC1CCCCC1`, the outcome in assay [1], in [2], in assay [3], in assay [4], in assay [5] and in assay [6] was inactive. For the same molecule, the result in assay [7], in assay [8], in assay [9] and in [10] was inactive.

With `O=c1c2ccccc2oc2ccccc12`, the outcome in assay [1], in [2], in assay [3], in assay [4], in assay [5] and in [6] was inactive. For the same molecule, the outcome in [7], in [8], in assay [9] and in assay [10] was inactive.

Turning to `C#CC1(O)CC[C@H]2[C@@H]3CCC4=CCCC[C@@H]4[C@H]3CC[C@@]21C` (some centres not stated), the AC50 is 34.4 µM (active) in [1]; 20 µM (active) in assay [2]; 29.4 µM (active) in assay [3]; 34.4 µM (active) in assay [4]; 20 µM (active) in assay [5]; 15.1 µM (active) in assay [7]. In addition, the AC50 in assay [8] is 30 µM (active); in [9], 35.2 µM (active); in [10], 33 µM (active). For the same molecule, the result in assay [6] was inactive.

As to `CCCCC/C=C\C/C=C\CCCCCCCC(=O)OC`, the AC50 is 33.5 µM (active) in [1]; 28.7 µM (active) in [2]; 21.6 µM (active) in assay [3]; 27.8 µM (active) in assay [4]; 5.85 µM (active) in assay [7]; 26.5 µM (active) in assay [8]. The AC50 in assay [9] is 31.5 µM (active); in assay [10] it was 29.3 µM (active). For the same molecule, the outcome in assay [5] and in [6] was inactive.

`CC(C)C(=O)C(C)C`: the outcome in [1], in assay [2], in assay [3], in assay [4], in [5] and in assay [6] was inactive. Further, the result in [7], in [8], in assay [9] and in [10] was inactive.

Take `O=C(Cl)c1cc(C(=O)Cl)cc(C(=O)Cl)c1`: the concentration at half-maximal activity (AC50) is 31 µM (active) in assay [1]; 26 µM (active) in [2]; 17.8 µM (active) in assay [3]; 21.4 µM (active) in [4]; 3.77 µM (active) in [7]; 13.6 µM (active) in [8]. The results for the concentration at half-maximal activity (AC50) in [9] and in assay [10] were 26.4 µM (active) and 13.7 µM (active), respectively. The result in assay [5] and in [6] was inactive.

On to `COc1ccc2nc(N)sc2c1`, for which the result in [1], in assay [2], in assay [3], in [4], in assay [5] and in assay [6] was inactive. Besides, the result in assay [7], in [8], in assay [9] and in [10] was inactive.

As to `C=CC(=O)OCC(Br)CBr` (configuration not stated), the half-maximal activity concentration (AC50) is 5.47 µM (active) in assay [1]; 28.9 µM (active) in assay [2]; 11.4 µM (active) in [3]; 5.82 µM (active) in [4]; 20 µM (active) in assay [6]; 5.47 µM (active) in [7]. Also, the values for the AC50 in assay [8], in [9] and in assay [10] were 5.95 µM (active), 9.67 µM (active) and 11.9 µM (active), respectively. For the same molecule, in assay [5], the outcome was inactive.

As for `c1ccc2c(c1)ccc1cc3c(ccc4ccccc43)cc12`, the result in assay [1], in assay [2], in assay [3], in assay [4], in assay [5] and in assay [6] was inactive. The outcome in assay [7], in [8], in [9] and in assay [10] was inactive.
